Data on one sequence can be found in article PMC7862700, “An all-to-all approach to the identification of sequence-specific readers for epigenetic DNA modifications on cytosine”.

What all share (assay): DAPPL (digital affinity profiling via proximity ligation, sequencing); 10 mM Tris-HCl pH 7.5, 50 mM NaCl, 1 mM DTT, 4% glycerol, room temperature, 30 min; GST-TFs on glutathione beads, 16-mer random dsDNA library, 0.1% formaldehyde crosslink after washing; high values mean tight binding
One test has as its target T1, FLI1 (Homo sapiens, UniProt Q01543 1-452).
T1 sequence: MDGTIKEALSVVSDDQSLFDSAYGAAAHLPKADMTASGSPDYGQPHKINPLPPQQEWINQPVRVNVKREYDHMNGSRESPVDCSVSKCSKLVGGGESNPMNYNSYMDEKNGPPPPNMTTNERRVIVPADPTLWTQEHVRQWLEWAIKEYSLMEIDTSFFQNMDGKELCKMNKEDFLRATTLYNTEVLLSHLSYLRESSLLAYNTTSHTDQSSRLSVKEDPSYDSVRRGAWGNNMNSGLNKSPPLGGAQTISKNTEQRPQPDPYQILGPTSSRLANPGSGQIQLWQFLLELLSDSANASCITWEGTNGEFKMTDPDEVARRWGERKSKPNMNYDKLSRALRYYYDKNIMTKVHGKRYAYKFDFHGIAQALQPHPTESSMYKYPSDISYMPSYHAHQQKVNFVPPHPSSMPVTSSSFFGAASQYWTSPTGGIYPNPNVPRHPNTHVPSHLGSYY
Particulars: protein: recombinant; tags: N-terminal GST; dsDNA, one strand shown. The essentials: (§1)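 Binding signal is each hexamer's read frequency for a factor divided by its frequency in the tag-only sample. The factors were GST-fused human transcription factors from yeast, captured on glutathione beads, DNA-barcoded and pooled with that sample. Pools were incubated with 200 nmole of a random double-stranded 16-mer DNA library in Tris/NaCl/DTT/glycerol buffer at room temperature for 30 min, then washed, crosslinked with 0.1% formaldehyde, proximity-ligated with BsaI/T4 ligase (1 h, 37 °C), PCR-amplified and sequenced on an Illumina NextSeq500.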

A further test deals with T2, ELK1 (Homo sapiens, UniProt P19419 1-428).
T2 sequence: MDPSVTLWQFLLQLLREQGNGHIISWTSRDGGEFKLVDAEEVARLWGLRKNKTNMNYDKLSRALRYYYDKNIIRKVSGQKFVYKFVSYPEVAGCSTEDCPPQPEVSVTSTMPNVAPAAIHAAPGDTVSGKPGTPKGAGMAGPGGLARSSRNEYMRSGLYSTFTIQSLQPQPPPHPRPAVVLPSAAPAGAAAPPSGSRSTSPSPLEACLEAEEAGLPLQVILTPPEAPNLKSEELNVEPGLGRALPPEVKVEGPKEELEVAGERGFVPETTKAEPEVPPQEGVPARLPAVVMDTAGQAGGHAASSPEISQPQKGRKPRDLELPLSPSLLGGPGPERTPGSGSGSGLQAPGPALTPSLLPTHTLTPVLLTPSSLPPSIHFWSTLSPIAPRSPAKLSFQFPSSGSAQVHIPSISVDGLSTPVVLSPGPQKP
Particulars: protein: recombinant; tags: N-terminal GST; dsDNA, one strand shown. Summed up:
as §1

The next test concerns the target T3, GABPA (Homo sapiens, UniProt Q06546 1-454).
T3 sequence: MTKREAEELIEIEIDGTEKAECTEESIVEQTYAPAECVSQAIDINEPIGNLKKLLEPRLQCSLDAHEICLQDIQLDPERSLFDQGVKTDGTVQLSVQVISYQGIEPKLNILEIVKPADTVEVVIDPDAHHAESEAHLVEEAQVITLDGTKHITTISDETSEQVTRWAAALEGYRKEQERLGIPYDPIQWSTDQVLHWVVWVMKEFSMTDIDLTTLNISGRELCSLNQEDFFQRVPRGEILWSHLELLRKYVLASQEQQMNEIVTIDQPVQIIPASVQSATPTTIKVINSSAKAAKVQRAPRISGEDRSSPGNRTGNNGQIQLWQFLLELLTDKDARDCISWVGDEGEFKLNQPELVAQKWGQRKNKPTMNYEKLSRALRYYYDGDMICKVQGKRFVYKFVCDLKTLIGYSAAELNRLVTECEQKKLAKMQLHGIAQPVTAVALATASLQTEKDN
Particulars: protein: recombinant; tags: N-terminal GST; dsDNA, one strand shown. Summed up: as §1

For the next test, the target named is T4, ERG (Homo sapiens, UniProt P11308 1-479).
T4 sequence: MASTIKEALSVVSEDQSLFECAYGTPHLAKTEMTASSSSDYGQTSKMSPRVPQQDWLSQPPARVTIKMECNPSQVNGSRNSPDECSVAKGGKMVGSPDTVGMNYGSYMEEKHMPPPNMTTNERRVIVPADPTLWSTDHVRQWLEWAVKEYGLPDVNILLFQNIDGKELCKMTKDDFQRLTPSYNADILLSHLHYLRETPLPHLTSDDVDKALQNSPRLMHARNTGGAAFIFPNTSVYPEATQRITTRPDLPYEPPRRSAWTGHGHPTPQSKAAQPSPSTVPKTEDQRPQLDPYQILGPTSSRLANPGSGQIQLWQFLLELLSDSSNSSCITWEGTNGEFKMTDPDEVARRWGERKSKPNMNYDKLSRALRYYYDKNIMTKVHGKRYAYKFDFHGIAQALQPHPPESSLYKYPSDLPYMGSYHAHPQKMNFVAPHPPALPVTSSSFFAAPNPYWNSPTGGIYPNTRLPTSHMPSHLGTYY
The note with it: protein: recombinant; tags: N-terminal GST; dsDNA, one strand shown. Summed up: as §1

Another test addresses ELF1 (Homo sapiens, UniProt P32519 1-619). The note with it: protein: recombinant; tags: N-terminal GST; dsDNA, one strand shown. Summed up:
as §1

Another test deals with T5, EHF (Homo sapiens, UniProt Q9NZC4 1-300).
T5 sequence: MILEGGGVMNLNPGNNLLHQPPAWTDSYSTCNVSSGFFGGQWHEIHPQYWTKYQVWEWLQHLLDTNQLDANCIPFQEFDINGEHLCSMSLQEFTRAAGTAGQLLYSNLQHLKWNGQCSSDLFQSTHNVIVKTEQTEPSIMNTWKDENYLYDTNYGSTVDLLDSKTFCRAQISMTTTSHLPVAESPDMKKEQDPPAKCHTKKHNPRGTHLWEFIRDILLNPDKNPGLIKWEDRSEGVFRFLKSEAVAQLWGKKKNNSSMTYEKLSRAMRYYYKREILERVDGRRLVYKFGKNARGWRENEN
Particulars: protein: recombinant; tags: N-terminal GST; dsDNA, one strand shown. The essentials: as §1

A further test deals with SPI1 (Homo sapiens, UniProt P17947 1-270). Particulars: protein: recombinant; tags: N-terminal GST; dsDNA, one strand shown. The essentials:
as §1

The target in the next test is SPIB (Homo sapiens, UniProt Q01892 1-262). Particulars: protein: recombinant; tags: N-terminal GST; dsDNA, one strand shown. The essentials:
as §1

A further test has as its target T6, ELK3 (Homo sapiens, UniProt P41970 1-407).
T6 sequence: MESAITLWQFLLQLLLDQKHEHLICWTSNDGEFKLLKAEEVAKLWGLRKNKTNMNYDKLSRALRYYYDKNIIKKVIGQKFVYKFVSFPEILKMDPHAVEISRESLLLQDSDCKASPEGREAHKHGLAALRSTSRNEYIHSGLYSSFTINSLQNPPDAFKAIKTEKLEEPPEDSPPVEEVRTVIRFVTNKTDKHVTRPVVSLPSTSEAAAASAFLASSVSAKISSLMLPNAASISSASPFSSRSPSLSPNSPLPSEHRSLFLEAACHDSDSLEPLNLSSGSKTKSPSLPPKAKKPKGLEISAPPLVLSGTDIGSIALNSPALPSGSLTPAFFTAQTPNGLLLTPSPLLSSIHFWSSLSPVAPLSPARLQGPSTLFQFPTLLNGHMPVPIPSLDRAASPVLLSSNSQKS
Particulars: protein: recombinant; tags: N-terminal GST; dsDNA, one strand shown. The essentials: as §1

The target in the next test is T7, FEV (Homo sapiens, UniProt Q99581 1-238).
T7 sequence: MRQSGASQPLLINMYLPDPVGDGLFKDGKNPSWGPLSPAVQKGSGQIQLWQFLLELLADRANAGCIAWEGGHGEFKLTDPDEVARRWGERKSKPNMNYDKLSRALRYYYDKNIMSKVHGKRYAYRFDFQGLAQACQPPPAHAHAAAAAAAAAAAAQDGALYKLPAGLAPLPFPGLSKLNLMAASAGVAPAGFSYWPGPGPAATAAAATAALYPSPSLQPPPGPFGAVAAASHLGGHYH
Particulars: protein: recombinant; tags: N-terminal GST; dsDNA, one strand shown. The essentials: as §1

The target of the next test is ETV5 (Homo sapiens, UniProt P41161 1-510). Particulars: protein: recombinant; tags: N-terminal GST; dsDNA, one strand shown. The essentials: as §1
In another test the target is HSF1 (Homo sapiens, UniProt Q00613 1-529). Particulars: protein: recombinant; tags: N-terminal GST; chain copies: 3; dsDNA, one strand shown. Summed up:
as §1

In the next test the target is T8, SPIC (Homo sapiens, UniProt Q8N5J4 1-248).
T8 sequence: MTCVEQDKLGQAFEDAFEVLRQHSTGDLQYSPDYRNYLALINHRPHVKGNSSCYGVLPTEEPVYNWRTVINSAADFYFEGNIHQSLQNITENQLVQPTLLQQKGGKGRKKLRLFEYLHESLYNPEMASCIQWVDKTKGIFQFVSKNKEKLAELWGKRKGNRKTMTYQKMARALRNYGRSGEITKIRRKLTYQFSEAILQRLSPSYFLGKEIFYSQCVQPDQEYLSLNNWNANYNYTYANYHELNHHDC
The note with it: protein: recombinant; tags: N-terminal GST; dsDNA, one strand shown. The essentials:
as §1

For the next test, the target named is ELF4 (Homo sapiens, UniProt Q99607 1-663). The note with it: protein: recombinant; tags: N-terminal GST; dsDNA, one strand shown. Summed up: as §1
The target in the next test is T9, ELK4 (Homo sapiens, UniProt P28324-2 1-405).
T9 sequence: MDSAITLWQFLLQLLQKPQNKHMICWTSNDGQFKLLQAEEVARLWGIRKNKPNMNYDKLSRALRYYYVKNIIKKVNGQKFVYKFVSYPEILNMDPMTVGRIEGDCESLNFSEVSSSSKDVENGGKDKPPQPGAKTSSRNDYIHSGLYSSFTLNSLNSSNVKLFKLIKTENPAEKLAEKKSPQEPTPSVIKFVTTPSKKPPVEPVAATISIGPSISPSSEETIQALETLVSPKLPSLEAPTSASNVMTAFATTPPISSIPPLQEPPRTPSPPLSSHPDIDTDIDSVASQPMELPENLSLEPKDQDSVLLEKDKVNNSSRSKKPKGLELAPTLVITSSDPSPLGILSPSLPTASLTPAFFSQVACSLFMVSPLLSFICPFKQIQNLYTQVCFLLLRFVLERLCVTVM
The note with it: protein: recombinant; tags: N-terminal GST; dsDNA, one strand shown. The essentials: as §1

Another test deals with T10, ETV2 (Homo sapiens, UniProt O00321 1-342).
T10 sequence: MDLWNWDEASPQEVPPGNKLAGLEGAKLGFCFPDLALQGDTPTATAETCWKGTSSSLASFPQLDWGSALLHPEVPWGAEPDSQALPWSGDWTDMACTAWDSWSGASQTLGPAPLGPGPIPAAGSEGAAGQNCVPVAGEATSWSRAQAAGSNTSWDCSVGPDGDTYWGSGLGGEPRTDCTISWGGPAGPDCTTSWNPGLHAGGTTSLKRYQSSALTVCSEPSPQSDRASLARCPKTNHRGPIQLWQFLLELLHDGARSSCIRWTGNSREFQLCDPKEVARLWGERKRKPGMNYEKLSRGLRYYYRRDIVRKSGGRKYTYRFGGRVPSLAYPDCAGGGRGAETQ
Particulars: protein: recombinant; tags: N-terminal GST; dsDNA, one strand shown. The essentials: as §1

Another test deals with CRX (Homo sapiens, UniProt O43186 1-299). The note with it: protein: recombinant; tags: N-terminal GST; dsDNA, one strand shown. The essentials:
as §1

A further test addresses ETV1 (Homo sapiens, UniProt P50549 1-477). The note with it: protein: recombinant; tags: N-terminal GST; dsDNA, one strand shown. Summed up: as §1

Sequence of SPIB (Q01892 whole entry): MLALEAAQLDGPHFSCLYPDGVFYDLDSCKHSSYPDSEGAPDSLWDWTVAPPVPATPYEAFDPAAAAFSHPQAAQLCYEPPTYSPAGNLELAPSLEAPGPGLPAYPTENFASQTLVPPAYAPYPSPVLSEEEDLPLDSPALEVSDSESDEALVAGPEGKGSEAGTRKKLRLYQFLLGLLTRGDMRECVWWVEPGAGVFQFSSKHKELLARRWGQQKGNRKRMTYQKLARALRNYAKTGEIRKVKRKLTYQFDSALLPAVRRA
Sequence of ETV1 (P50549 whole entry): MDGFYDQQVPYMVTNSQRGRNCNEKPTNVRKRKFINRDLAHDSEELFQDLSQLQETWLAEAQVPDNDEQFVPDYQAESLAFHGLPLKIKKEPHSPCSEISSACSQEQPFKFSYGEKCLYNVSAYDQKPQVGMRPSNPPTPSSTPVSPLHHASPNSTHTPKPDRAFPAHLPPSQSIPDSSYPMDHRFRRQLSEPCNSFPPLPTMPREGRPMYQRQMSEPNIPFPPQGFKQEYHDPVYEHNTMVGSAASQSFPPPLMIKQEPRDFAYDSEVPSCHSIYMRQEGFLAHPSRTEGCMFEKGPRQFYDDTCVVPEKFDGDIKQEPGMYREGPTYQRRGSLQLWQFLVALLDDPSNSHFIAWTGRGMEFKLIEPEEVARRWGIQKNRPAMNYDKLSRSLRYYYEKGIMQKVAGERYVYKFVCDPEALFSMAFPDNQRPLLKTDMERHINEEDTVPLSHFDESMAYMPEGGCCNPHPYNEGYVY
Sequence of ELF1 (P32519 whole entry): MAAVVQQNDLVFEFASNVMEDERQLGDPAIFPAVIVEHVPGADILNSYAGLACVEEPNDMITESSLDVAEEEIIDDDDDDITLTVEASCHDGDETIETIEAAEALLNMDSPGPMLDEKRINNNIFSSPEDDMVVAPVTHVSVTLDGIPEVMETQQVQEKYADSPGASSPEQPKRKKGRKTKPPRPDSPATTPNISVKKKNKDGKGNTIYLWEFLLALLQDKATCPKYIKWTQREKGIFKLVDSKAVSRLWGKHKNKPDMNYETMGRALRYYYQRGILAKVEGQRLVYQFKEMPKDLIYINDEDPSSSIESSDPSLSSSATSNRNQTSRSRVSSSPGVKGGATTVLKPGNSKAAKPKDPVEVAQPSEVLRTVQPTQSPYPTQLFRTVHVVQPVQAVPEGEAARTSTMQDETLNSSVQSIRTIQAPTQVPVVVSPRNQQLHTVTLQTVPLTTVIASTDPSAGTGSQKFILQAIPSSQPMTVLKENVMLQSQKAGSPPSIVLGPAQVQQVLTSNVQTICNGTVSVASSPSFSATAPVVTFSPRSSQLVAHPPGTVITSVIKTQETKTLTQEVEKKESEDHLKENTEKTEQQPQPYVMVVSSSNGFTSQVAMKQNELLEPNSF
Sequence of HSF1 (Q00613 whole entry): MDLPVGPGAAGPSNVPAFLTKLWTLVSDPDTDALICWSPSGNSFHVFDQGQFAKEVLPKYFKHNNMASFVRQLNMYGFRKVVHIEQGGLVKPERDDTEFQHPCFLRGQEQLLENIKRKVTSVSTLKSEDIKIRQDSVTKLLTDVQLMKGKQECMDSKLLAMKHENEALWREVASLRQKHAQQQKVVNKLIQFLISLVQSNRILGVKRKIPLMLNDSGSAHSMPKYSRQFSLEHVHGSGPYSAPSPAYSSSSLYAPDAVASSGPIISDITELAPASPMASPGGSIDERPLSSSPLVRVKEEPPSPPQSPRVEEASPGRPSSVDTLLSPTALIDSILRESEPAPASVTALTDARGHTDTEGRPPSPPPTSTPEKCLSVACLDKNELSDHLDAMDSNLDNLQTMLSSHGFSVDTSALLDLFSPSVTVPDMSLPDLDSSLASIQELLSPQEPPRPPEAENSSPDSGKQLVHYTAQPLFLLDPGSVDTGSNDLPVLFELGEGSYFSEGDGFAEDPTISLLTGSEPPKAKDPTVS
Sequence of ELF4 (Q99607 whole entry): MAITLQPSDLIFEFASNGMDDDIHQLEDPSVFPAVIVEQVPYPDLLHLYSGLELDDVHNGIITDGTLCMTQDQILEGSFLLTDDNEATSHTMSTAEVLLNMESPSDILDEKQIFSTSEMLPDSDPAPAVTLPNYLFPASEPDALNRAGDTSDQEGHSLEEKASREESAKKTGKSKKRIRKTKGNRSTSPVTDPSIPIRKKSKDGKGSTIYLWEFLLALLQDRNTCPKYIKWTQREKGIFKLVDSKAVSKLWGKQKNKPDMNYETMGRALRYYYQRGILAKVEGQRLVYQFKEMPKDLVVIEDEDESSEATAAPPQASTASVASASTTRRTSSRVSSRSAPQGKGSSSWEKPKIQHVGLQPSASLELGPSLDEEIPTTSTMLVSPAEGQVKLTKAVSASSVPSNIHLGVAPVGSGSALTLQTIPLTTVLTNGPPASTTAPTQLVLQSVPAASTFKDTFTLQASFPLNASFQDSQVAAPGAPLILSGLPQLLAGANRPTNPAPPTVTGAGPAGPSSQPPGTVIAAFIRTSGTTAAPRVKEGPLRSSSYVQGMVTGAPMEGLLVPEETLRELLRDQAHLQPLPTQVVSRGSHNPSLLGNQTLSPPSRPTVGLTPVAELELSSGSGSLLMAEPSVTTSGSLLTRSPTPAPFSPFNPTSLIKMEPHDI
Sequence of ETV5 (P41161 whole entry): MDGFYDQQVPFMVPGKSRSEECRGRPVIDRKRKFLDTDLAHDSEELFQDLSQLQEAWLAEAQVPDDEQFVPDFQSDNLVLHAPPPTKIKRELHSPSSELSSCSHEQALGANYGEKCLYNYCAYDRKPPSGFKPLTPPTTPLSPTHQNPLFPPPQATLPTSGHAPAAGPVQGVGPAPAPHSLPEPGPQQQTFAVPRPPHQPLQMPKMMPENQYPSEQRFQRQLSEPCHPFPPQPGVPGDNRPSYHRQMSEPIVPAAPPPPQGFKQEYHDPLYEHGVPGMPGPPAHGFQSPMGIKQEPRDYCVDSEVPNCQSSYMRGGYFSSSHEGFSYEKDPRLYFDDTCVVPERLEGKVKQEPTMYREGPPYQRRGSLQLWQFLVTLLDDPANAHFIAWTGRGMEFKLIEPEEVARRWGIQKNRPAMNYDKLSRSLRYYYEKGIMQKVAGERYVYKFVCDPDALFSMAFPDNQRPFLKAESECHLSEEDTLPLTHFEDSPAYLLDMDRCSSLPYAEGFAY
Sequence of CRX (O43186 whole entry): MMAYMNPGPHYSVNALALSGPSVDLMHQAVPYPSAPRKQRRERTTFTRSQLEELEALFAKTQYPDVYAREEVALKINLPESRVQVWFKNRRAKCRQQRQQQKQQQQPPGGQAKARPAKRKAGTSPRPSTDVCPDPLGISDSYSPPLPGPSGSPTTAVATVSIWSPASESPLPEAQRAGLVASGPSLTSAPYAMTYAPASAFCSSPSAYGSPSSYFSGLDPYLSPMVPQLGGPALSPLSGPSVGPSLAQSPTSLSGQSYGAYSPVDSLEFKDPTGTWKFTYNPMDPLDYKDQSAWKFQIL

With TCCACC, the binding signal with FLI1 is 1.22 fold enrichment (6-mer frequency, TF over GST control); with ELK1, 1.18 fold enrichment (6-mer frequency, TF over GST control); with GABPA, 1.21 fold enrichment (6-mer frequency, TF over GST control); with ERG it was 1.19 fold enrichment (6-mer frequency, TF over GST control); with ELF1 it was 1.2 fold enrichment (6-mer frequency, TF over GST control); with EHF it was 1.28 fold enrichment (6-mer frequency, TF over GST control). In addition, the binding signal was 1.19 fold enrichment (6-mer frequency, TF over GST control) in the test with SPI1; 1.3 fold enrichment (6-mer frequency, TF over GST control) in the test with SPIB; 1.18 fold enrichment (6-mer frequency, TF over GST control) in the test with ELK3; 1.3 fold enrichment (6-mer frequency, TF over GST control) with FEV; 1.16 fold enrichment (6-mer frequency, TF over GST control) in the test with ETV5; 1.13 fold enrichment (6-mer frequency, TF over GST control) with HSF1. The binding signal was 1.03 fold enrichment (6-mer frequency, TF over GST control) with SPIC; 1.19 fold enrichment (6-mer frequency, TF over GST control) in the test with ELF4; 1.19 fold enrichment (6-mer frequency, TF over GST control) with ELK4; 1.27 fold enrichment (6-mer frequency, TF over GST control) with ETV2; 1.04 fold enrichment (6-mer frequency, TF over GST control) in the test with CRX; 1.13 fold enrichment (6-mer frequency, TF over GST control) with ETV1.
